Measured values from paper PMC5540273 (PLoS ONE, 2017).

Key:
Settings in all cases: concentration: 1 μM, replicates: in singlicate; n = 1
[1] = tested on: RPS6KA4(Kin.Dom.1-N-terminal)
[2] = tested on: RPS6KA4(Kin.Dom.2-C-terminal)
[3] = tested on: RPS6KA5(Kin.Dom.1-N-terminal)
[4] = tested on: RPS6KA5(Kin.Dom.2-C-terminal)
[5] = tested on: T1, RSK1(Kin.Dom.1-N-terminal)
T1 construct: gene RPS6KA1

[6] = tested on: T2, RSK1(Kin.Dom.2-C-terminal)
T2 construct: gene RPS6KA1

[7] = tested on: T3, RSK2(Kin.Dom.1-N-terminal)
T3 construct: gene RPS6KA3

[8] = tested on: T4, RSK2(Kin.Dom.2-C-terminal)
T4 construct: gene RPS6KA3

[9] = tested on: T5, RSK3(Kin.Dom.1-N-terminal)
T5 construct: gene RPS6KA2

[10] = tested on: T6, RSK3(Kin.Dom.2-C-terminal)
T6 construct: gene RPS6KA2

[11] = tested on: T7, RSK4(Kin.Dom.1-N-terminal)
T7 construct: gene RPS6KA6

[12] = tested on: T8, RSK4(Kin.Dom.2-C-terminal)
T8 construct: gene RPS6KA6

S6K1 = tested on: S6K1
SBK1 = tested on: SBK1
SGK2 = tested on: SGK2
SGK3 = tested on: SGK3
SGK = tested on: SGK
SIK2 = tested on: SIK2
SIK = tested on: SIK
SLK = tested on: SLK
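Also: KINOMEscan kinase panel screen.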

SMILES: COC(=O)Nc1nc2ccc(Oc3ccc(NC(=O)Nc4cc(C(F)(F)F)ccc4F)cc3)cc2n1C.Cl [GW692089]
- %Inh [1]: 6%
- %Inh [2]: 0%
- %Inh [3]: 0%
- %Inh [4]: 0%
- %Inh [5]: 0%
- %Inh [6]: 0%
- %Inh [7]: 40%
- %Inh [8]: 0%
- %Inh [9]: 0%
- %Inh [10]: 0%
- %Inh [11]: 0%
- %Inh [12]: 0%
- %Inh (S6K1): 1%
- %Inh (SBK1): 4%
- %Inh (SGK2): 0%
- %Inh (SGK3): 20%
- %Inh (SGK): 8%
- %Inh (SIK2): 0%
- %Inh (SIK): 1%
- %Inh (SLK): 49%

SMILES: Cl.Cl.NCC(C(=O)Nc1cc(Br)c(-c2ccnc3[nH]ccc23)s1)c1ccccc1 (stereo not drawn) [GSK1269851]
- %Inh [1]: 18%
- %Inh [2]: 1%
- %Inh [3]: 10%
- %Inh [4]: 5%
- %Inh [5]: 6%
- %Inh [6]: 0%
- %Inh [7]: 24%
- %Inh [8]: 2%
- %Inh [9]: 100%
- %Inh [10]: 3%
- %Inh [11]: 0%
- %Inh [12]: 2%
- %Inh (S6K1): 35%
- %Inh (SBK1): 3%
- %Inh (SGK2): 0%
- %Inh (SGK3): 24%
- %Inh (SGK): 28%
- %Inh (SIK2): 0%
- %Inh (SIK): 0%
- %Inh (SLK): 14%

SMILES: O=C(NC1CCN(c2ccnc(Nc3ccc(F)cc3)n2)C1)c1cc2ccccc2s1 (stereo not drawn) [GSK1379716]
- %Inh [1]: 17%
- %Inh [2]: 0%
- %Inh [3]: 29%
- %Inh [4]: 0%
- %Inh [5]: 22%
- %Inh [6]: 13%
- %Inh [7]: 4%
- %Inh [8]: 0%
- %Inh [9]: 20%
- %Inh [10]: 4%
- %Inh [11]: 0%
- %Inh [12]: 24%
- %Inh (S6K1): 0%
- %Inh (SBK1): 24%
- %Inh (SGK2): 0%
- %Inh (SGK3): 0%
- %Inh (SGK): 14%
- %Inh (SIK2): 6%
- %Inh (SIK): 11%
- %Inh (SLK): 32%

SMILES: c1ccc(Oc2ccc(Nc3ccnc4cc(-c5ccc(CNCCN6CCOCC6)o5)ccc34)cc2)nc1 [GW567145]
- %Inh [1]: 0%
- %Inh [2]: 0%
- %Inh [3]: 0%
- %Inh [4]: 0%
- %Inh [5]: 93.3%
- %Inh [6]: 0%
- %Inh [7]: 0%
- %Inh [8]: 0%
- %Inh [9]: 0%
- %Inh [10]: 0%
- %Inh [11]: 0%
- %Inh [12]: 0%
- %Inh (S6K1): 0%
- %Inh (SBK1): 8%
- %Inh (SGK2): 0%
- %Inh (SGK3): 0%
- %Inh (SGK): 17%
- %Inh (SIK2): 78%
- %Inh (SIK): 96.4%
- %Inh (SLK): 8%

SMILES: COc1cccc(NC(=O)NC2CCN(c3ccnc(Nc4cc(OC)c(OC)c(OC)c4)n3)C2)c1 (stereo not drawn) [GSK1379763]
- %Inh [1]: 0%
- %Inh [2]: 0%
- %Inh [3]: 0%
- %Inh [4]: 35%
- %Inh [5]: 12%
- %Inh [6]: 4%
- %Inh [7]: 0%
- %Inh [8]: 8%
- %Inh [9]: 12%
- %Inh [10]: 0%
- %Inh [11]: 0%
- %Inh [12]: 0%
- %Inh (S6K1): 0%
- %Inh (SBK1): 15%
- %Inh (SGK2): 0%
- %Inh (SGK3): 7%
- %Inh (SGK): 0%
- %Inh (SIK2): 4%
- %Inh (SIK): 0%
- %Inh (SLK): 42%

SMILES: CC(C)(C)c1ccc2nccc(Nc3cccc(O)c3)c2c1 [GW856795]
- %Inh [1]: 0%
- %Inh [2]: 0%
- %Inh [3]: 0%
- %Inh [4]: 0%
- %Inh [5]: 0%
- %Inh [6]: 0%
- %Inh [7]: 0%
- %Inh [8]: 49%
- %Inh [9]: 19%
- %Inh [10]: 30%
- %Inh [11]: 0%
- %Inh [12]: 27%
- %Inh (S6K1): 9%
- %Inh (SBK1): 0%
- %Inh (SGK2): 1%
- %Inh (SGK3): 0%
- %Inh (SGK): 15%
- %Inh (SIK2): 0%
- %Inh (SIK): 0%
- %Inh (SLK): 55%

SMILES: COC(=O)Nc1nc2cc(Oc3ccc(NC(=O)Nc4cc(C(F)(F)F)ccc4F)cn3)ccc2[nH]1.Cl.Cl [GW681170]
- %Inh [1]: 9%
- %Inh [2]: 0%
- %Inh [3]: 21%
- %Inh [4]: 7%
- %Inh [5]: 0%
- %Inh [6]: 50%
- %Inh [7]: 0%
- %Inh [8]: 0%
- %Inh [9]: 0%
- %Inh [10]: 17%
- %Inh [11]: 0%
- %Inh [12]: 0%
- %Inh (S6K1): 12%
- %Inh (SBK1): 0%
- %Inh (SGK2): 1%
- %Inh (SGK3): 6%
- %Inh (SGK): 12%
- %Inh (SIK2): 0%
- %Inh (SIK): 0%
- %Inh (SLK): 36%

SMILES: COc1cc(Nc2nccc(-c3c(-c4cccc(NC(=O)c5c(F)cccc5F)c4)nn4ncccc34)n2)cc(OC)c1OC [GSK327238]
- %Inh [1]: 55%
- %Inh [2]: 0%
- %Inh [3]: 43%
- %Inh [4]: 3%
- %Inh [5]: 97.3%
- %Inh [6]: 25%
- %Inh [7]: 84%
- %Inh [8]: 0%
- %Inh [9]: 96.8%
- %Inh [10]: 0%
- %Inh [11]: 10%
- %Inh [12]: 6%
- %Inh (S6K1): 38%
- %Inh (SBK1): 28%
- %Inh (SGK2): 0%
- %Inh (SGK3): 1%
- %Inh (SGK): 0%
- %Inh (SIK2): 26%
- %Inh (SIK): 78%
- %Inh (SLK): 99.2%

SMILES: Cl.Cl.NCC(NCc1ccc(-c2ccnc3[nH]ccc23)s1)c1ccccc1 (stereo not drawn) [GSK1321565]
- %Inh [1]: 16%
- %Inh [2]: 57%
- %Inh [3]: 32%
- %Inh [4]: 53%
- %Inh [5]: 25%
- %Inh [6]: 0%
- %Inh [7]: 36%
- %Inh [8]: 0%
- %Inh [9]: 39%
- %Inh [10]: 14%
- %Inh [11]: 55%
- %Inh [12]: 26%
- %Inh (S6K1): 53%
- %Inh (SBK1): 57%
- %Inh (SGK2): 0%
- %Inh (SGK3): 43%
- %Inh (SGK): 55%
- %Inh (SIK2): 0%
- %Inh (SIK): 5%
- %Inh (SLK): 74%

SMILES: COc1cccc(C2=C(Nc3ccc(Cl)c(C(=O)O)c3)C(=O)NC2=O)c1 [SB-390769]
- %Inh [1]: 17%
- %Inh [2]: 0%
- %Inh [3]: 13%
- %Inh [4]: 0%
- %Inh [5]: 29%
- %Inh [6]: 0%
- %Inh [7]: 100%
- %Inh [8]: 20%
- %Inh [9]: 14%
- %Inh [10]: 0%
- %Inh [11]: 100%
- %Inh [12]: 0%
- %Inh (S6K1): 2%
- %Inh (SBK1): 99.9%
- %Inh (SGK2): 19%
- %Inh (SGK3): 100%
- %Inh (SGK): 0%
- %Inh (SIK2): 0%
- %Inh (SIK): 0%
- %Inh (SLK): 16%

SMILES: NCCCC(NC(=O)c1cc(Br)c(-c2ccnc3[nH]ccc23)s1)c1ccccc1.O=C(O)C(F)(F)F.O=C(O)C(F)(F)F (stereo not drawn) [GSK1287544]
- %Inh [1]: 53%
- %Inh [2]: 1%
- %Inh [3]: 51%
- %Inh [4]: 5%
- %Inh [5]: 0%
- %Inh [6]: 0%
- %Inh [7]: 29%
- %Inh [8]: 0%
- %Inh [9]: 12%
- %Inh [10]: 0%
- %Inh [11]: 8%
- %Inh [12]: 0%
- %Inh (S6K1): 58%
- %Inh (SBK1): 44%
- %Inh (SGK2): 65%
- %Inh (SGK3): 52%
- %Inh (SGK): 54%
- %Inh (SIK2): 0%
- %Inh (SIK): 19%
- %Inh (SLK): 14%

SMILES: Nc1ncc(-c2cccnc2)c2scc(-c3ccc4c(c3)CCN4C(=O)Cc3ccccc3)c12 [GSK683281]
- %Inh [1]: 24%
- %Inh [2]: 0%
- %Inh [3]: 21%
- %Inh [4]: 0%
- %Inh [5]: 21%
- %Inh [6]: 1%
- %Inh [7]: 0%
- %Inh [8]: 24%
- %Inh [9]: 14%
- %Inh [10]: 0%
- %Inh [11]: 0%
- %Inh [12]: 26%
- %Inh (S6K1): 0%
- %Inh (SBK1): 25%
- %Inh (SGK2): 0%
- %Inh (SGK3): 10%
- %Inh (SGK): 0%
- %Inh (SIK2): 4%
- %Inh (SIK): 19%
- %Inh (SLK): 33%

SMILES: O=C(Nc1ccccc1F)NC1CCN(c2ccnc(Nc3ccc(F)cc3)n2)CC1 [GSK1379800]
- %Inh [1]: 9%
- %Inh [2]: 0%
- %Inh [3]: 0%
- %Inh [4]: 26%
- %Inh [5]: 19%
- %Inh [6]: 0%
- %Inh [7]: 0%
- %Inh [8]: 0%
- %Inh [9]: 0%
- %Inh [10]: 0%
- %Inh [11]: 0%
- %Inh [12]: 6%
- %Inh (S6K1): 0%
- %Inh (SBK1): 0%
- %Inh (SGK2): 0%
- %Inh (SGK3): 9%
- %Inh (SGK): 0%
- %Inh (SIK2): 0%
- %Inh (SIK): 3%
- %Inh (SLK): 0%

SMILES: Nc1n[nH]c2cnc(-c3ccccc3)cc12 [SB-642124]
- %Inh [1]: 0%
- %Inh [2]: 71%
- %Inh [3]: 12%
- %Inh [4]: 44%
- %Inh [5]: 23%
- %Inh [6]: 0%
- %Inh [7]: 22%
- %Inh [8]: 23%
- %Inh [9]: 18%
- %Inh [10]: 3%
- %Inh [11]: 19%
- %Inh [12]: 15%
- %Inh (S6K1): 10%
- %Inh (SBK1): 22%
- %Inh (SGK2): 31%
- %Inh (SGK3): 74%
- %Inh (SGK): 74%
- %Inh (SIK2): 2%
- %Inh (SIK): 0%
- %Inh (SLK): 0%

SMILES: Nc1ncc(-c2ccc3nccc(-c4ccncc4)c3c2)cc1S(=O)(=O)N1CCOCC1 [GSK1627798]
- %Inh [1]: 0%
- %Inh [2]: 0%
- %Inh [3]: 18%
- %Inh [4]: 0%
- %Inh [5]: 14%
- %Inh [6]: 0%
- %Inh [7]: 0%
- %Inh [8]: 0%
- %Inh [9]: 7%
- %Inh [10]: 0%
- %Inh [11]: 14%
- %Inh [12]: 22%
- %Inh (S6K1): 0%
- %Inh (SBK1): 3%
- %Inh (SGK2): 0%
- %Inh (SGK3): 7%
- %Inh (SGK): 0%
- %Inh (SIK2): 0%
- %Inh (SIK): 0%
- %Inh (SLK): 36%
